In PubChem BioAssay (NCATS):
Results filed as inconclusive are left out. Where a call stands in place of a potency, no number is given. Values without a mark were called inactive. Calls of active or inactive are those of the source. Calls come from the whole dose curve; as a rule, active = well fitted curve in the direction sought with a large enough effect; inconclusive = small, poorly fitted or top-dose-only effect, or another doubt; inactive = no such curve, though single readings can be large; an effect the other way counts as inactive or inconclusive.

Key:
[1] = target: Rap guanine nucleotide exchange factor 3 (Homo sapiens) (UniProt O95398); assay: Confirmatory qHTS for antagonist of cAMP-regulated guanine nucleotide exchange factor 3 (EPAC1) (AID 1645880); note: nearly all actives have a fitted effect of over 55% in size; note: potency is the fitted concentration of half-maximal effect
In short: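 Nucleotide exchange uses 100 nM EPAC1, 250 nM RAP1B-BODIPY-GDP and 50 uM GDP, with compounds in a concentration-titration series. After 5 min at room temperature, fluorescence (480 nm ex/540 nm em) is read every 5 min for 30 min. Data are normalized to control ATA and DMSO.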

[2] = target: Rap guanine nucleotide exchange factor 3 (Homo sapiens) (UniProt O95398); assay: Confirmatory qHTS for agonist of cAMP-regulated guanine nucleotide exchange factor 3 (EPAC1) (AID 1645881);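 note: EPAC1 catalysed release of BODIPY-GDP from Rap1B seen as fluorescence loss; nearly all actives have a fitted effect of over 75% in size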
[3] = target: Rap guanine nucleotide exchange factor 4 (Homo sapiens) (UniProt Q8WZA2); assay: Confirmatory qHTS for agonist of cAMP-regulated guanine nucleotide exchange factor 4 (EPAC2) (AID 1645884);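 note: nucleotide exchange releases bodipy-GDP from Rap1 and this lowers its fluorescence; nearly all actives have a fitted effect of over 65% in size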; note: potency is the fitted concentration of half-maximal effect
[4] = target: Rap guanine nucleotide exchange factor 4 (Homo sapiens) (UniProt Q8WZA2); assay: Confirmatory qHTS for antagonist of cAMP-regulated guanine nucleotide exchange factor 4 (EPAC2) (AID 1645885); note: nearly all actives have a fitted effect of over 25% in size; note: potency is the fitted concentration of half-maximal effect

Rap guanine nucleotide exchange factor 4 (Homo sapiens), sequence (Q8WZA2 whole entry, looked up): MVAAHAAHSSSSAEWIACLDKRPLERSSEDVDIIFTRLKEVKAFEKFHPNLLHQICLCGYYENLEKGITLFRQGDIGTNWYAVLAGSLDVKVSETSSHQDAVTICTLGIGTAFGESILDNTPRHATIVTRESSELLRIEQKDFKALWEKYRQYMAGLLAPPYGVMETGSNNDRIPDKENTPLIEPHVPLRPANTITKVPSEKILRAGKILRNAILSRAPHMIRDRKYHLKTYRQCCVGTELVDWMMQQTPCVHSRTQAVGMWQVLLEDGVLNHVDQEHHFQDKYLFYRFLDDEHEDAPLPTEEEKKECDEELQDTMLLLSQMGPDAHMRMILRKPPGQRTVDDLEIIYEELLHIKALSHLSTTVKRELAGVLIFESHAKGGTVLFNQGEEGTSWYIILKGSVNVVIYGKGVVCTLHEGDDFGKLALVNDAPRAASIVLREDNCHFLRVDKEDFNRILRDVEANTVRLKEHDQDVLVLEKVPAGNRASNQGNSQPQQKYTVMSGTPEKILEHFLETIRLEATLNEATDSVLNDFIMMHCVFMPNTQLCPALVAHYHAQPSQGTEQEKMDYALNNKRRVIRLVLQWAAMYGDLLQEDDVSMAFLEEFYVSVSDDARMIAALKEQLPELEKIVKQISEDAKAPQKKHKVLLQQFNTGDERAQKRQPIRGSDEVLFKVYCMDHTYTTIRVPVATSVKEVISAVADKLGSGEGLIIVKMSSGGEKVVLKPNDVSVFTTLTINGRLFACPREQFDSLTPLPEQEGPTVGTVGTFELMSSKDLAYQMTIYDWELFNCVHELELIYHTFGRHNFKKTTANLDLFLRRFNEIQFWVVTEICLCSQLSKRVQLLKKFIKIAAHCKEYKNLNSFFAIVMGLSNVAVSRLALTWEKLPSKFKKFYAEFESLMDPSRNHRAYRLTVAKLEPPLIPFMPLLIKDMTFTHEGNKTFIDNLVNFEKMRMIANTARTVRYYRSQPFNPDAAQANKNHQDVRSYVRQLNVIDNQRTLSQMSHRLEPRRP
Rap guanine nucleotide exchange factor 3 (Homo sapiens), sequence (O95398 whole entry, looked up): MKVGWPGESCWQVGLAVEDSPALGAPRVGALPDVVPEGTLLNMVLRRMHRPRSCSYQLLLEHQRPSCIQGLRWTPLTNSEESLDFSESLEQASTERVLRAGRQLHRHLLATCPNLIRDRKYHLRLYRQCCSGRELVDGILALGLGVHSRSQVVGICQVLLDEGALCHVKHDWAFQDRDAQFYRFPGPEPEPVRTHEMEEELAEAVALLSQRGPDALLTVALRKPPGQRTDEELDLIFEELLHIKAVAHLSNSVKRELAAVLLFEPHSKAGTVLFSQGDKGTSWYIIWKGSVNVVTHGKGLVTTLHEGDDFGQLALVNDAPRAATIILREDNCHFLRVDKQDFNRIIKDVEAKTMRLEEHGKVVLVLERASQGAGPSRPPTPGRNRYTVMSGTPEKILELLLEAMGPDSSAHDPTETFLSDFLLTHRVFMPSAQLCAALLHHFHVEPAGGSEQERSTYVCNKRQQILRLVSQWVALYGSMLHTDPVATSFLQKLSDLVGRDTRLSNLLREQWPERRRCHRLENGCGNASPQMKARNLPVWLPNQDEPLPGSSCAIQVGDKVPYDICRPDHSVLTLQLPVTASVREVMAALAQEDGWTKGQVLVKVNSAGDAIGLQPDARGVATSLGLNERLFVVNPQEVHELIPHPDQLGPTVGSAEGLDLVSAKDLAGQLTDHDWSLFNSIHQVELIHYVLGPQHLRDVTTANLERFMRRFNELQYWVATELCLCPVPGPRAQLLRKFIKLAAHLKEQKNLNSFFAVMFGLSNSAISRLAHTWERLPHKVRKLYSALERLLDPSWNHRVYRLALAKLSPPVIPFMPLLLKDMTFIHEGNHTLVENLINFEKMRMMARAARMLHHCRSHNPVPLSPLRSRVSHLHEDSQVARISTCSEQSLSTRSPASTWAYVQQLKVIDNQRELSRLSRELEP

| SMILES | Potency [1] | Potency [2] | Potency [3] | activation [3] | Potency [4] |
| --- | --- | --- | --- | --- | --- |
| Cc1ccc2c(/C=C/c3c[nH]c4ccccc34)ccnc2c1C | inactive | inactive | inactive |  |  |
| CN(C)c1ccc(/C=C/c2c(Cl)cnc3ccccc23)cc1 | inactive | inactive |  |  |  |
| C=CCn1c(N)c(S(=O)(=O)c2cccs2)c2nc3ccccc3nc21 | 33.8 µM (active) | inactive | inactive |  |  |
| CCc1ccc([C@@H]2CC=C(C(=O)O)[C@H](c3ccc(Br)cc3)N2S(=O)(=O)c2ccc(C)cc2)cc1 | 17.8 µM (active) | inactive |  | -5.28% [at 17.1 µM, percent relative to cAMP agonist control] |  |
| Cc1cc(C)c2nccc(/C=C/c3ccc(N(C)C)cc3)c2c1 | inactive | inactive | inactive |  |  |
| COC(=O)c1cc(Br)c(=O)n(CCC2=CCCCC2)c1 | inactive | inactive |  | 0% [at 17.1 µM, percent relative to cAMP agonist control] |  |
| Cc1ccc(C2SCC(=O)N2Cc2ccccc2)cc1 (centres undefined) | inactive | inactive | inactive |  |  |
| CC(C)(C)[C@H]1CCC(=O)N([C@H](CN=[N+]=[N-])Cc2ccccc2)CC1 | inactive | inactive | inactive |  |  |
| C[C@@H]1CCC(=O)N(CC[C@H](Oc2ccccc2)c2ccccc2)CC1 | inactive | inactive | inactive |  |  |
| CN1CC(O)C2=CC(=O)C(=O)C=C21 (centres undefined) | 2.8 µM (active) | inactive | inactive |  |  |
| Cc1cnc2ccccc2c1/C=C/c1ccc(N(C)C)cc1 | inactive | inactive | inactive |  |  |
| CCCCOC(=O)Nc1ccc(S(=O)(=O)Nc2nccs2)cc1 | inactive | inactive | inactive |  |  |
| c1ccc2c(N3CCCCCC3)nc(CN3CCCCC3c3nccs3)nc2c1 (centres undefined) | inactive | inactive | inactive |  | 13.9 µM (active) |
| Cc1ccc2nccc(/C=C/c3ccc(N(C)C)cc3)c2c1 | inactive | inactive | inactive |  |  |
| COC(=O)c1cc(CNC(=O)c2ccccn2)cc(NC(=O)c2ccccc2OC)c1 | inactive | inactive | inactive |  | inactive |
| Cc1ccc(S(=O)(=O)N2[C@@H](c3cccc(Cl)c3)C(C(=O)O)=CC[C@H]2c2ccc(C(C)C)cc2)cc1 | 67.5 µM (active) | inactive | inactive |  |  |
| C/C=C(\C)C(=O)OC1C(OC(=O)C2(C)OC2C)c2cc3ccc(=O)oc3cc2OC1(C)C (centres undefined) | inactive | inactive | inactive |  |  |
| COCCN(CCOC)c1nc(-c2ccccc2)nc2ccccc12 | inactive | inactive | inactive |  |  |
| Cc1ccc(CN2C(=O)CSC2c2ccc(F)cc2)cc1 (centres undefined) | inactive | inactive | inactive |  |  |
| COc1cccc(CN(C)C(=O)c2cnn(-c3ncc4c(n3)-c3ccccc3CCC4)c2C)c1 | inactive | inactive | inactive |  |  |
| C=CCOc1ccc(Br)cc1/C=C1/SC(=Nc2ccc(C(=O)O)cc2)NC1=O | 30.1 µM (active) | inactive | inactive |  |  |
| Cc1[nH]c2ccccc2c1/C=C/c1ccc2ccccc2n1 | inactive | inactive | inactive |  |  |
| COc1ccc(Cl)cc1NC(=O)CN(C)Cc1cccs1 | inactive | inactive |  |  |  |

| SMILES | Potency [1] | Potency [2] | Potency [3] | activation [3] | Potency [4] |
| --- | --- | --- | --- | --- | --- |
| COc1ccc(C2CN=NC23CCc2ccccc2C3=O)cc1 (centres undefined) | inactive | inactive | inactive |  |  |
| COc1cc(OC)c2c(-c3ccccc3)cc(=O)oc2c1 | inactive | inactive |  | 5.59% [at 17.1 µM, percent relative to cAMP agonist control] |  |
| Cc1cc(/C=C/c2ccnc3ccccc23)ccc1N(C)C | inactive | inactive | inactive |  |  |
| Cc1cc(C(=O)NCc2nc(-c3cccc(NC(=O)c4ccccc4)c3)oc2C)nc(C)n1 | inactive | inactive | inactive |  |  |
| CCOC(=O)C1CCCN(C(=O)c2cnn(-c3nccc(-c4cc(C)sc4C)n3)c2C)C1 (centres undefined) | inactive | inactive | inactive |  |  |
| COc1ccc(SC[C@H](C)CN2CC[C@H](C)CCC2=O)cc1 | inactive | inactive | inactive |  | inactive |
| CCCCN(C(=O)c1cccc2c(=O)c(C)c(-c3ccccc3)oc12)c1ccccc1 | inactive | inactive |  | 8.49% [at 17.1 µM, percent relative to cAMP agonist control] | inactive |
| Fc1ccccc1N1CCN(c2ncnc3onc(-c4ccc(Cl)cc4)c23)CC1 | inactive | inactive | inactive |  | inactive |
| C/C(CC(=O)Nc1ccc2ccccc2c1)=N\NC(=O)c1cnccn1 | inactive | inactive | inactive |  | inactive |
| O=C(O)c1cc(-c2ccc(-c3c(-c4ccc5c(c4)OCO5)noc3-c3ccsc3)cc2)nc2ccccc12 | 75.7 µM (active) | inactive | inactive |  | 37.9 µM (active) |
| Cc1ccc2nc3sc(C(=O)NCc4ccco4)c(N)c3cc2c1 | inactive | inactive |  | 2.22% [at 17.1 µM, percent relative to cAMP agonist control] | inactive |
| CCc1ccccc1NC(=O)CCC(=O)N1CCN(C(C)=O)CC1 | inactive | inactive | inactive |  | inactive |
| O=C(Nc1ccc(Cl)cc1)N[C@@H]1CC[C@H](CCNS(=O)(=O)c2ccccc2F)O[C@@H]1CO | inactive | inactive | inactive |  | inactive |
| CC(=O)NC(c1ccc2ccccc2c1)c1ccc2cccnc2c1O (centres undefined) | inactive | inactive | inactive |  | 10.7 µM (active) |
| N#Cc1cc(NC(=O)c2ccc(Cl)cc2)ccc1Sc1ccccc1 | inactive | inactive | inactive |  | inactive |
| COc1cc(C(=O)N(Cc2cc3ccc(C)cc3nc2N(C)C)C2CC2)cc(OC)c1OC | inactive | inactive | inactive |  | 17.5 µM (active) |
| Cc1cccc(CC2C(=O)Nc3ccccc32)c1 (centres undefined) | inactive | inactive | inactive |  | inactive |
| CC(c1ccc(N(C)C)cc1)c1ccnc2ccccc12 (centres undefined) | inactive | inactive | inactive |  | inactive |
| Cc1cc(Nc2cccc(C(F)(F)F)c2)nc2ccc(NC(=O)c3ccc(N(C)C)cc3)cc12 | inactive | inactive | inactive |  | inactive |
| Cc1[nH]c2ccccc2c1/C=C/c1ccnc2ccccc12 | inactive | inactive | inactive |  | inactive |
| CC(C)C[C@@H](COc1ccccc1)N1CCN(Cc2ccccc2)CCC1=O | inactive | inactive | inactive |  | 62.2 µM (active) |
| COc1cccc(OC)c1NC(=O)c1ccc(-c2cc(Cl)ccc2Cl)o1 | inactive | inactive | inactive |  | inactive |
| O=C(C[N+]12CN3CN(CN(C3)C1)C2)c1ccc(I)cc1 | inactive | inactive | inactive |  | inactive |

| SMILES | Potency [1] | Potency [2] | Potency [3] | activation [3] | Potency [4] |
| --- | --- | --- | --- | --- | --- |
| CN(C)CCNC(=O)c1cccc(-c2cnc3c(NC=O)cc(-c4cccc(C(F)(F)F)c4)cn23)c1 | inactive | inactive | inactive |  | inactive |
| C#C[C@]1(OC(C)=O)CCC2C3CCC4=CC(=O)CC[C@@H]4C3CC[C@@]21C (some centres undefined) | inactive | inactive | inactive |  | 39.3 µM (active) |
| COC(=O)c1cn(C(=O)c2ccc(OC)cc2)c2ccccc12 | inactive | inactive | 31.6 µM (active) |  | inactive |
| NC(=O)Nc1ccc(/C=C2\C=Cc3ccccc32)cc1 | inactive | inactive | inactive |  | 44.1 µM (active) |
| O=C1[C@H](Cc2ccccc2)NCCCC[C@H](c2ccco2)N1Cc1ccccc1 | inactive | inactive | inactive |  | inactive |
| COc1ccc(CCn2c(=N)c(S(=O)(=O)c3ccc(C)cc3)cc3c(=O)n4ccccc4nc32)cc1 | 79.4 µM (active) | inactive |  | -30.1% [at 17.1 µM, percent relative to cAMP agonist control] | inactive |
| COc1cccc(-c2nc3cc(SC)ccc3cc2CN(C(=O)c2sccc2C)C2CC2)c1 | inactive | inactive | inactive |  | 31.2 µM (active) |
| COc1ccc(-c2cc(C(F)F)n3ncc(C(=O)N4CCc5ccccc54)c3n2)cc1 | inactive | inactive | inactive |  | inactive |
| CC1Sc2ccc(C(=O)OCc3ccccc3Cl)cc2NC1=O (centres undefined) | inactive | inactive | inactive |  | inactive |
| CC(=O)Nc1ccc(SC[C@H](C)CN2CC[C@H](C(C)(C)C)CCC2=O)cc1 | inactive | inactive | inactive |  | 44.1 µM (active) |
| COc1ccc(N2CCN(C3CCCCC3NS(=O)(=O)c3ccccc3)CC2)cc1 (centres undefined) | inactive | inactive | inactive |  | 16.9 µM (active) |
| Cn1c(O)c(N=NC(=O)c2ccccc2O)c2ccccc21 | 53.6 µM (active) | inactive | inactive |  | inactive |
| N#CCC(=O)Nc1sc2c(c1C(N)=O)CCCC2 | inactive | inactive |  | 10.1% [at 17.1 µM, percent relative to cAMP agonist control] | inactive |
| CC(=O)Nc1ccc(NC(=O)CCC(=O)OCC(=O)c2ccc(C)c([N+](=O)[O-])c2)cc1 | inactive | inactive | inactive |  | inactive |
| Cc1cccc(C)c1OCC(=O)N(Cc1ccco1)Cc1ccco1 | inactive | inactive | inactive |  | inactive |
| Cn1cccc1-c1cc(C(=O)N/N=C/c2ccc(F)cc2)[nH]n1 | inactive | inactive |  | -2.5% [at 17.1 µM, percent relative to cAMP agonist control] | inactive |
| O=C(c1ccco1)N(Cc1ccc([N+](=O)[O-])cc1)c1ccc(Br)cc1 | inactive | inactive |  | -0.906% [at 17.1 µM, percent relative to cAMP agonist control] | inactive |
| COC(=O)c1c(NC(=O)c2c(OC)cccc2OC)sc2c1CCCC2 | inactive | inactive | inactive |  | inactive |
| Cc1cc(-c2cc(F)cc3c2OC(CNC(=O)CCn2cncn2)C3)ccc1F (centres undefined) | inactive | inactive | inactive |  | inactive |
| COc1cccc(-c2nc3cc(SC)ccc3cc2CN(C(=O)c2csc(C)n2)C2CC2)c1 | inactive | inactive | inactive |  | 11.1 µM (active) |
| CN(C)c1ccc(/C=C/c2ccnc3ccc(F)cc23)cc1 | inactive | inactive | inactive |  | inactive |
| CC1CN(C(=O)CCC(=O)NCc2ccccc2)c2ccccc2S1 (centres undefined) | inactive | inactive | inactive |  | inactive |
